Results filed as inconclusive are left out. Entries that show only a call come without a potency. Active and inactive are the calls of the source. The call rests on the fitted dose curve; in most records, active means well fitted cell-killing curve with a large enough effect; inconclusive means small, poorly fitted or top-dose-only effect, or effect the other way; inactive means no such curve, though single readings can be large or run the other way.
Assay: Quantitative High-Throughput drug screen in 47 multiple myeloma cell lines against the NCATS MIPE library collection: Delta47_JCRB cell viability assay (AID 1918925; further: nearly all actives have a fitted effect of over 45% in size)
Settings: Delta47 myeloma viability, CellTiter-Glo ATP, 48 h; series mostly up to 45.8 µM
Description: PI: Beverly A. Mock Ph.D.
Laboratory of Cancer Biology and Genetics,
Center for Cancer Research, National Cancer Institute,
National Institute of Health, Bethesda, Maryland
Drug resistance and disease progression are common in multiple myeloma (MM) patients, underscoring the need for new therapeutic combinations. […] We hypothesized that effective combinations would reduce MYC expression and enhance p16 activity. […] These preclinical data identify potentially useful drug combinations for evaluation in drug-resistant MM and reveal potential mechanisms of combined drug sensitivity.
Described herein is the primary MIPE qHTS used to cherrypick compounds. Validated compounds were then further tested for potential synergistic activiy.
[1] Peat TJ, Gaikwad SM, Dubois W, Gyabaah-Kessie N, Zhang S, Gorjifard S, Phyo Z, Andres M, Hughitt VK, Simpson RM, Miller MA, Girvin AT, Taylor A, Williams D, D'Antonio N, Zhang Y, Rajagopalan A, Flietner E, Wilson K, Zhang X, Shinn P, Klumpp-Thomas C, McKnight C, Itkin Z, Chen L, Kazandijian D, Zhang J, Michalowski AM, Simmons JK, Keats J, Thomas CJ, Mock BA. Drug combinations identified by high-throughput screening promote cell cycle transition and upregulate Smad pathways in myeloma. Cancer Lett. 2023 Aug 1;568:216284. doi: 10.1016/j.canlet.2023.216284. Epub 2023 Jun 24. PMID: 37356470; PMCID: PMC10408729.
SEQUENCE No. (e.g., 1, 2, 3, etc.); […] (e.g., Cells, Incubation, Reagent, etc.); VALUE and DESCRIPTION.
1; Cells; 5 uL; white, solid bottom 1536-well Greiner assay plate.
2; Compounds; 23 nL; Kalypsis pin tool (Wako USA) equipped with a 1536-well pin head to transfer to the assay plates.
3; Incubation; 48 hours; 37C incubation.
4; Reagent;5uL; CellTiter Glo (Promega).
5; Detector; 425V; Luminescence; Viewlux PerkinElmer.
NOTES (numbers refer to Sequence numbers above)
1. The cell-based screening methods employed in this study were like those previously published. Briefly, the corresponding myeloma cell lines were screened in 1,536-well plates with 500 cells, 5-uL per well for inhibition of cell viability (assessed by measuring ATP levels with CellTiterGlo).
2. NCATS MIPE 4.0 library of approved and investigational drugs were added using the Kalypsis pin tool. Wells treated with DMSO only for 100% viability and media only wells for 0% viability were used as controls.
3. The assay plates were covered and incubated for 48 hours in a 37C, 5% CO2 incubator with controlled humidity.
4. After 48 hours, CellTilter-GloTM luminescent substrate mix (Promega) reagent was added to the assay plate and plates we incubated for 5 min at room temperature.
5. Signal was measured as median relative luminescence units on a ViewLux (PerkinElmer) multiplate reader.
[1] Heske CM, Davis MI, Baumgart JT, Wilson K, Gormally MV, Chen L, Zhang X, Ceribelli M, Duveau DY, Guha R, Ferrer M, Arnaldez FI, Ji J, Tran HL, Zhang Y, Mendoza A, Helman LJ, Thomas CJ. Matrix Screen Identifies Synergistic Combination of PARP Inhibitors and Nicotinamide Phosphoribosyltransferase (NAMPT) Inhibitors in Ewing Sarcoma. Clin Cancer Res. 2017 Dec 1;23(23):7301-7311. doi: 10.1158/1078-0432.CCR-17-1121. Epub 2017 Sep 12. PMID: 28899971; PMCID: PMC6636827.
Potency means the concentration at half of the fitted maximal effect.

SMILES | Potency
CCn1cc(C(=O)O)c(=O)c2cc(F)c(N3CCNCC3)cc21 | inactive
CC(C)NCC(O)c1ccc(NS(C)(=O)=O)cc1 (stereo not given) | inactive
COc1ccc(-c2ccc3cc(C(=O)O)ccc3c2)cc1C12CC3CC(CC(C3)C1)C2 | inactive
COc1cc(NS(=O)(=O)c2ccc(N)cc2)nc(OC)n1 | inactive
CC1=CC(=O)c2ccccc2C1=O | 16.6 µM (active)
CC[C@H](NC(C)C)[C@H](O)c1ccc(O)c2[nH]c(=O)ccc12 | inactive
CC(C)(Sc1cc(C(C)(C)C)c(O)c(C(C)(C)C)c1)Sc1cc(C(C)(C)C)c(O)c(C(C)(C)C)c1 | 5.26 µM (active)
O=C(O)c1cc(=O)[nH]c(=O)[nH]1 | inactive
Cn1c(=O)c2c(ncn2CC(O)CO)n(C)c1=O (stereo not given) | inactive
CN(C)CCc1c[nH]c2ccc(C[C@H]3COC(=O)N3)cc12 | inactive
COc1cccc(N(C)C(=S)Oc2ccc3c(c2)CCCC3)n1 | inactive
CCCN[C@H]1CCc2nc(N)sc2C1 | inactive
CN(C)CCc1c[nH]c2ccc(CS(=O)(=O)N3CCCC3)cc12 | inactive
CC(N)C12CC3CC(CC(C3)C1)C2 (stereo not given) | inactive
CCn1cc(C(=O)O)c(=O)c2cc(F)c(N3CCNCC3)nc21 | inactive
COC(=O)Nc1nc2ccc(S(=O)c3ccccc3)cc2[nH]1 (stereo not given) | 6.62 µM (active)
CCn1cc(C(=O)O)c(=O)c2cc(F)c(N3CCN(C)CC3)cc21 | inactive
C[C@@H](NCCCc1cccc(C(F)(F)F)c1)c1cccc2ccccc12 | inactive
CO[C@@H]1[C@@H](OC(N)=O)[C@@H](O)[C@H](Oc2ccc3c(O)c(NC(=O)c4ccc(O)c(CC=C(C)C)c4)c(=O)oc3c2C)OC1(C)C | 5.26 µM (active)
CC(=O)[C@H]1CC[C@H]2[C@@H]3CC=C4C[C@@H](O)CC[C@]4(C)[C@H]3CC[C@]12C | inactive

SMILES | Potency
COc1cc(NCc2ccc3nc(N)nc(N)c3c2C)cc(OC)c1OC | 18.7 µM (active)
NC(=O)c1ccc2[nH]ccc2c1 | inactive
O=C(O)C1CCCN(CCC=C(c2ccccc2)c2ccccc2)C1 (stereo not given) | inactive
CCCc1cc(C(N)=S)ccn1 | inactive
COc1ncnc(NS(=O)(=O)c2ccc(N)cc2)c1OC | inactive
CCC(=O)O[C@]1(C(=O)SCF)[C@H](C)C[C@H]2[C@@H]3C[C@H](F)C4=CC(=O)C=C[C@]4(C)[C@@]3(F)[C@@H](O)C[C@@]21C | inactive
COC(=O)Nc1nc2ccc(C(=O)c3ccccc3)cc2[nH]1 | 1.66 µM (active)
C1CCC(C(CC2CCCCN2)C2CCCCC2)CC1 (stereo not given) | 13.2 µM (active)
NNC(=O)c1ccncc1 | inactive
O=C(O)CSCC(=O)NC1CCSC1=O (stereo not given) | inactive
CCOC(=O)[C@H](CCc1ccccc1)N[C@H]1CCc2ccccc2N(CC(=O)O)C1=O | 20.9 µM (active)
COc1cc2nc(N3CCCN(C)CC3)nc(NC3CCN(Cc4ccccc4)CC3)c2cc1OC | 2.09 µM (active)
CC(C)C[C@H](NC(=O)[C@H](CCc1ccccc1)NC(=O)CN1CCOCC1)C(=O)N[C@@H](Cc1ccccc1)C(=O)N[C@@H](CC(C)C)C(=O)[C@@]1(C)CO1 | 0.001 µM (active)
CN1CCN(c2c(F)cc3c(=O)c(C(=O)O)cn4c3c2OCN4C)CC1 | inactive
Cc1ccc(S(=O)(=O)N[C@@H](Cc2ccccc2)C(=O)CCl)cc1 | 5.26 µM (active)
O=c1cc(O)c(Cl)c[nH]1 | inactive
CN(Cc1cc(Br)cc(Br)c1N)C1CCCCC1 | inactive
O=C(O)c1cccnc1 | inactive
COc1ccc2cc3[n+](cc2c1OC)CCc1cc2c(cc1-3)OCO2 | 5.26 µM (active)
CCN(CC)CC#CCOC(=O)C(O)(c1ccccc1)C1CCCCC1 (stereo not given) | inactive

Reference: PubChem BioAssay (NCATS)
